Reference: PubChem BioAssay (EPA / NIEHS)
Records with an inconclusive call do not appear. The source made the active and inactive calls. How the source made its calls, unless noted: active means hit-call score of the fitted dose curve at least 0.9, where 1 is the maximum; inactive means score below 0.9.

Key:
[1] = molecular target: Paired box protein Pax-6 (Homo sapiens) (UniProt P26367); test: ATG_Pax6_CIS: Attagene CIS-FACTORIAL HepG2 Assay for human Paired Box 6 (PAX6) (AID 2282956); conditions: HepG2 CIS-FACTORIAL PAX6 reporter transcription, RNA readout; actives raise or lower the signal
Outline: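 Transient MRTU transfection of HepG2 → compound exposure 24 h → TriZol RNA, oligo(dT) RT → PCR, 6-FAM primer extension, HpaI cut → capillary electrophoresis; activity fitted both directions against DMSO.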

[2] = ATG_PXRE_CIS: Attagene CIS-FACTORIAL HepG2 Assay for human Pregnane X Receptor Element (PXRE) (AID 2282957); conditions: HepG2 Attagene CIS-FACTORIAL PXRE reporter, mRNA; actives raise or lower the signal
Outline: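 Transfect HepG2 with MRTUs (cis promoter elements); dose chemical, incubate 24 h; isolate RNA, RT with oligo(dT), PCR, 6-FAM label, HpaI cut, CE. Gain/loss fit vs DMSO.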

[3] = ATG_PPRE_CIS: Attagene CIS-FACTORIAL HepG2 Assay for human Peroxisome Proliferator-activated Response Element (PPRE) (AID 2282958); conditions: HepG2 PPRE cis-element reporter, Attagene transcription factor profiling; actives raise or lower the signal
Outline: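 In this cell-based multiplex, a PPRE cis element drives a reporter sequence in transiently transfected HepG2 cells. Following 24 h treatment, labeled cDNA amplicons are sized and quantified by capillary electrophoresis, with DMSO defining baseline.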

[4] = ATG_RORE_CIS: Attagene CIS-FACTORIAL HepG2 Assay for human RAR-related Orphan Receptor Element (RORE) (AID 2282959); conditions: HepG2 Attagene cis-factorial RORE reporter, mRNA; actives raise or lower the signal
Outline: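 Endogenous factor activity at a cis response element is read as reporter transcript levels in HepG2 cells, 24 h post-dose. Transcripts are quantified by RT-PCR with capillary electrophoresis, and data fitted in both directions against DMSO.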

[5] = ATG_Sox_CIS: Attagene CIS-FACTORIAL HepG2 Assay for human SRY-box transcription factor (SOX) (AID 2282960); conditions: HepG2 Attagene cis-factorial SOX reporter, mRNA; actives raise or lower the signal
Outline: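 Measures mRNA induction of a SOX1-associated reporter in HepG2 after 24 h dosing. Fluorescently labelled RT-PCR fragments are separated by capillary electrophoresis, and gain or loss relative to DMSO control is fitted.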

[6] = molecular target: Transcription factor Sp1 (Homo sapiens) (UniProt P08047); test: ATG_Sp1_CIS: Attagene CIS-FACTORIAL HepG2 Assay for human Specificity Protein 1 (Sp1) (AID 2282961); conditions: HepG2 Sp1 cis-reporter transcription, actives raise or lower the signal
Outline: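 Cells: HepG2, transiently transfected with cis-regulated multiplexed reporters. Exposure: 24 h. Detection: reporter transcripts amplified, fluorescently labeled, restriction-digested and sized by capillary electrophoresis. Analysis: bidirectional fit relative to DMSO.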

[7] = molecular target: Signal transducer and activator of transcription 3 (Homo sapiens) (UniProt P40763); test: ATG_STAT3_CIS: Attagene CIS-FACTORIAL HepG2 Assay for human Signal Transducer and Activator of Transcription 3 (STAT3) (AID 2282963); conditions: HepG2, Attagene cis-factorial STAT3 reporter transcription; actives raise or lower the signal
Outline: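 HepG2 cells transiently transfected with multiple cis-element-driven reporter units report endogenous transcription factor activity. After 24 h compound exposure, reporter mRNA is measured by RT-PCR, 6-FAM labelling, HpaI digestion and capillary electrophoresis. Fitted bidirectionally versus DMSO.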

[8] = ATG_TA_CIS: Attagene CIS-FACTORIAL HepG2 Assay for human TA Basal Promoter (AID 2282964); conditions: HepG2 Attagene CIS-factorial TA basal promoter reporter; actives raise or lower the signal
Outline: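 HepG2 cells transiently transfected with multiple reporter units under cis promoter elements, reporting endogenous transcription factor activity; this endpoint tracks the TA basal promoter as background control. Reporter mRNA after 24 h dosing measured by RT-PCR/capillary electrophoresis; bidirectional fits versus DMSO.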

[9] = ATG_TCF_b_cat_CIS: Attagene CIS-FACTORIAL HepG2 Assay for human T-Cell-Factor with beta-catenin (TCF/b-cat) (AID 2282965); conditions: HepG2 TCF/beta-catenin cis-reporter transcription, actives raise or lower the signal
Outline: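 HepG2 cells transiently transfected with cis-promoter-driven multiplexed reporter units; reporter mRNA measured 24 h after dosing by RT-PCR, FAM labelling, HpaI digestion and capillary electrophoresis. Bidirectional fitting relative to DMSO baseline.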

[10] = ATG_TAL_CIS: Attagene CIS-FACTORIAL HepG2 Assay for human TAL Basal Promoter (AID 2282966); conditions: HepG2 Attagene cis-factorial TAL promoter reporter; actives raise or lower the signal;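 further: background control endpoint measuring basal TAL promoter reporter mRNA not a specific factor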
Outline: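 Fluorescence of labelled reporter cDNA fragments, resolved by capillary electrophoresis, gave the readout. Human HepG2 liver cells carried transiently transfected cis-element reporter units and were treated for 24 hours; activity was fitted bidirectionally against DMSO.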

[11] = ATG_TGFb_CIS: Attagene CIS-FACTORIAL HepG2 Assay for human Transforming Growth Factor (TGF) (AID 2282967); conditions: HepG2 Attagene CIS TGFb reporter, mRNA transcription; actives raise or lower the signal
Outline: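 HepG2 cells transiently transfected with cis-promoter-driven multiple reporter units measure endogenous TF activity; reporter mRNA quantified at 24 h by RT-PCR, FAM labeling, HpaI digestion and capillary electrophoresis. Bidirectional fit vs DMSO.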

[12] = ATG_VDRE_CIS: Attagene CIS-FACTORIAL HepG2 Assay for human Vitamin D Receptor Element (VDRE) (AID 2282968); conditions: HepG2 VDRE cis-reporter transcription, actives raise or lower the signal
Outline: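 Transiently transfected HepG2 cells carrying cis-regulated reporter transcription units were exposed for 24 h. Reporter mRNA was measured by RT-PCR with fluorescent labelling and capillary electrophoresis, and fitted in both directions against DMSO.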

[13] = molecular target: Nuclear receptor subfamily 1 group I member 3 (Homo sapiens) (UniProt Q14994); test: ATG_CAR_TRANS: Attagene TRANS-FACTORIAL HepG2 Assay for human Constitutive Androstane Receptor (CAR) (AID 2282969; active means hit-call score of the fitted dose curve at least 0.9, where 1 is the maximum;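 further: activators raise reporter mRNA above DMSO so AC50 marks induction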); conditions: HepG2 Attagene TRANS-FACTORIAL CAR reporter
Outline: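 HepG2 cells transiently transfected with GAL4-UAS reporter units; TRANS format reads activity of exogenous chimeric NR-Gal4 protein. After 24 h dosing, reporter mRNA quantified by RT-PCR, 6-FAM labelling and capillary electrophoresis; gain of signal fitted against DMSO.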

[14] = molecular target: Estrogen receptor (Homo sapiens) (UniProt P03372); test: ATG_ERa_TRANS: Attagene TRANS-FACTORIAL HepG2 Assay for human Estrogen Receptor alpha (ERa) (AID 2282970; active means hit-call score of the fitted dose curve at least 0.9, where 1 is the maximum); conditions: HepG2 Attagene TRANS ERa GAL4 reporter, mRNA
Outline: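 Human liver HepG2, transient transfection of multiple GAL4-UAS reporter units; TRANS format (exogenous NR-Gal4 chimera). 24 h dosing. Readout: reporter mRNA, RT-PCR, 6-FAM primer extension, HpaI digest, capillary electrophoresis. Positive direction vs DMSO.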

[15] = molecular target: Steroid hormone receptor ERR1 (Homo sapiens) (UniProt P11474); test: ATG_ERRa_TRANS: Attagene TRANS-FACTORIAL HepG2 Assay for human Estrogen-Related Receptor alpha (ERRa) (AID 2282971; active means hit-call score of the fitted dose curve at least 0.9, where 1 is the maximum); conditions: HepG2 Attagene TRANS reporter, ERRa transactivation
Outline: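 Reporter transcript induction was quantified by RT-PCR and capillary electrophoresis of FAM-labelled, HpaI-cut products after 24 h treatment of HepG2 cells carrying transiently transfected GAL4-UAS reporter units and an exogenous ERRa-Gal4 fusion; activity scored as increase over DMSO.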

[16] = ATG_GAL4_TRANS: Attagene TRANS-FACTORIAL HepG2 Assay for GAL4 (Internal Marker) (AID 2282976; active means hit-call score of the fitted dose curve at least 0.9, where 1 is the maximum); conditions: HepG2 Attagene TRANS GAL4 internal marker reporter
Outline: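 First, HepG2 cells were transfected with reporter units under GAL4-UAS control. Next, they were treated with chemical for 24 h. Finally, RNA was reverse-transcribed, PCR-amplified, FAM-labelled and resolved by capillary electrophoresis, with induction scored against DMSO.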

[17] = molecular target: Estrogen-related receptor gamma (Homo sapiens) (UniProt P62508); test: ATG_ERRg_TRANS: Attagene TRANS-FACTORIAL HepG2 Assay for human Estrogen-Related Receptor gamma (ERRg) (AID 2282977; active means hit-call score of the fitted dose curve at least 0.9, where 1 is the maximum;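 further: hits increase reporter signal over DMSO so potencies reflect activators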); conditions: HepG2 Attagene TRANS reporter, ERRg transactivation
Outline: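 HepG2 cells transiently transfected with multiplexed GAL4-UAS reporter units driven by chimeric NR-Gal4 proteins; 24 h exposure. Reporter mRNA quantified by RT-PCR, fluorescent labelling, HpaI digestion and capillary electrophoresis; gain of signal vs DMSO.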

[18] = ATG_SREBP_CIS: Attagene CIS-FACTORIAL HepG2 Assay for human Sterol Regulatory Element Binding (SREBP) (AID 2282962); conditions: HepG2 Attagene cis-factorial SREBP reporter, mRNA; actives raise or lower the signal
Outline: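 Transfected HepG2 (cis-regulated reporter library, endogenous TFs) → compound 24 h → total RNA → oligo(dT) RT → reporter-specific PCR → FAM primer extension, HpaI cut → CE fluorescence. Fit bidirectional vs DMSO.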

[19] = molecular target: X-box-binding protein 1 (Homo sapiens) (UniProt P17861); test: ATG_Xbp1_CIS: Attagene CIS-FACTORIAL HepG2 Assay for human X-box Binding Protein 1 (XBP1) (AID 2282972); conditions: HepG2 XBP1 cis-element reporter, Attagene multiplex; actives raise or lower the signal
Outline: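 HepG2, transient MRTU transfection (cis-promoter driven), 24 h compound exposure. Total RNA → oligo(dT) RT → PCR → 6-FAM labeling → HpaI cut → CE. Bidirectional fit vs DMSO.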

[20] = ATG_M_19_TRANS: Attagene TRANS-FACTORIAL HepG2 Assay for M19 Transcription Factor (Internal Marker) (AID 2282974; active means hit-call score of the fitted dose curve at least 0.9, where 1 is the maximum); conditions: HepG2 Attagene TRANS-FACTORIAL M19 internal marker reporter
Outline: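 Reporter mRNA induction was measured in transfected HepG2 cells 24 h after dosing. Endpoint fitted upward relative to DMSO and serves as a background control within the multiplexed TRANS panel.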

Measured: AC50

Sequence of Signal transducer and activator of transcription 3 (Homo sapiens) (P40763 whole entry, looked up): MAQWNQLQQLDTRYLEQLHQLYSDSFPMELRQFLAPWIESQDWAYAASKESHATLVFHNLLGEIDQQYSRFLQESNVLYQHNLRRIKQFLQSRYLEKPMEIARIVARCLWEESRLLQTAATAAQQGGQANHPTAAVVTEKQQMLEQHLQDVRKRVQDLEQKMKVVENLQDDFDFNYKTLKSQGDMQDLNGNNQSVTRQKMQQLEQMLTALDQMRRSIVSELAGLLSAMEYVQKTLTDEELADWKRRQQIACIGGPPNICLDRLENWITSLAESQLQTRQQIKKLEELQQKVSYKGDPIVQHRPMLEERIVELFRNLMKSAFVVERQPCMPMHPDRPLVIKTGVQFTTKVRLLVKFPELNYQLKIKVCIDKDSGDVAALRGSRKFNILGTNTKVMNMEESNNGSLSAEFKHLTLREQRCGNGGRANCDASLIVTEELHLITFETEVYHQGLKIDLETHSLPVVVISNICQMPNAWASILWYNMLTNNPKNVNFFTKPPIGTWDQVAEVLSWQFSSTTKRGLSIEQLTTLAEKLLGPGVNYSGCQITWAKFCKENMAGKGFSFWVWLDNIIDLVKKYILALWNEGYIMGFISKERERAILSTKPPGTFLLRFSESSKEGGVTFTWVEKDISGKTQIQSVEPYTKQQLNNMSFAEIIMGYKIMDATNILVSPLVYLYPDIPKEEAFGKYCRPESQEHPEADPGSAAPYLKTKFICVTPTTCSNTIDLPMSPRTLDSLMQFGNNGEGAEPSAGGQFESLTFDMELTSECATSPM
Sequence of Transcription factor Sp1 (Homo sapiens) (P08047 whole entry, looked up): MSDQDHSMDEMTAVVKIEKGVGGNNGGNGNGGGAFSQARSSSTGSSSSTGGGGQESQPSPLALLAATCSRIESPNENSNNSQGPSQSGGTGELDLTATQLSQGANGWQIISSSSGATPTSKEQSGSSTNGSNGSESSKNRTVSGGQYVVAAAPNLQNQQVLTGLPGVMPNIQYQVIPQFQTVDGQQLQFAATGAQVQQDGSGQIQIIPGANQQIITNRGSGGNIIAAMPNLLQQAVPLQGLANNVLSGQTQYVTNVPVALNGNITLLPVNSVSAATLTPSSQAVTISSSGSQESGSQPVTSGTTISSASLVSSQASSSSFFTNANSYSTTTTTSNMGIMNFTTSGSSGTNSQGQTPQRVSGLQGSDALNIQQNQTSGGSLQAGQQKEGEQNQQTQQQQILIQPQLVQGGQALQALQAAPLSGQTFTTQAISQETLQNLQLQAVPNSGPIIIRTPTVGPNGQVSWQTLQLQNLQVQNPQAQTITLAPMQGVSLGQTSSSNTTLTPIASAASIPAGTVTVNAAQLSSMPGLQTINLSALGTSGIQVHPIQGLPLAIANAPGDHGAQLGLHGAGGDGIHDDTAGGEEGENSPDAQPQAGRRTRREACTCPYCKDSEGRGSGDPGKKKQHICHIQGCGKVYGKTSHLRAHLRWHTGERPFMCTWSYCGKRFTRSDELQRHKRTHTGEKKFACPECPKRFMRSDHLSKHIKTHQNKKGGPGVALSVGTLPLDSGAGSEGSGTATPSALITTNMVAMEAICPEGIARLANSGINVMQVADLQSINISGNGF
Sequence of Paired box protein Pax-6 (Homo sapiens) (P26367 whole entry, looked up): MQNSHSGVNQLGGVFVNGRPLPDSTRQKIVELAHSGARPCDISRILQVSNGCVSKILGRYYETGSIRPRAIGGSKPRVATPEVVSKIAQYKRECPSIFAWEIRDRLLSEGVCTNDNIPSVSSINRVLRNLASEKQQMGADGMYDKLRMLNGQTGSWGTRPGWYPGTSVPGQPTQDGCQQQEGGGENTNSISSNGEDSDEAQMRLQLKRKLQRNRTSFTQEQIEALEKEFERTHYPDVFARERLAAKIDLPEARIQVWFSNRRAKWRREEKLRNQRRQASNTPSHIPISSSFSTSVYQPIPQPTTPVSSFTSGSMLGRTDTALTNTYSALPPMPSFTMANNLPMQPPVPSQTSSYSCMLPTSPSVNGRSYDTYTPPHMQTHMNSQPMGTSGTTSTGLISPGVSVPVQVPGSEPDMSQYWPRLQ
Sequence of Estrogen receptor (Homo sapiens) (P03372 whole entry, looked up, the tested form may be a part): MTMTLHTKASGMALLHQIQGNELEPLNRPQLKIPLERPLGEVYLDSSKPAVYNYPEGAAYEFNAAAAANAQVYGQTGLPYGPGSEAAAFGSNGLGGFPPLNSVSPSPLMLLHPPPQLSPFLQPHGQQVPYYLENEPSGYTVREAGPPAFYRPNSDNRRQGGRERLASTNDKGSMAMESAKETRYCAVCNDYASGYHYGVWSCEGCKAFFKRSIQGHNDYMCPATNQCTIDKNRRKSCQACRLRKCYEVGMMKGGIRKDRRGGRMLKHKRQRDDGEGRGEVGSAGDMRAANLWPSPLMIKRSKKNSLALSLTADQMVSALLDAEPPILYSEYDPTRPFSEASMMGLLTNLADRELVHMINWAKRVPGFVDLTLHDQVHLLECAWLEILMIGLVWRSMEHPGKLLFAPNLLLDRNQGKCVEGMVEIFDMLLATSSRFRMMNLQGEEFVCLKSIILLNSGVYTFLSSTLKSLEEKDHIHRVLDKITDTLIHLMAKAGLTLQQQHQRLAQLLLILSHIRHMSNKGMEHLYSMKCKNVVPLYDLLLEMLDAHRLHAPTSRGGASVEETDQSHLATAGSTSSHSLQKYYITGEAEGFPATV
Sequence of X-box-binding protein 1 (Homo sapiens) (P17861 whole entry, looked up): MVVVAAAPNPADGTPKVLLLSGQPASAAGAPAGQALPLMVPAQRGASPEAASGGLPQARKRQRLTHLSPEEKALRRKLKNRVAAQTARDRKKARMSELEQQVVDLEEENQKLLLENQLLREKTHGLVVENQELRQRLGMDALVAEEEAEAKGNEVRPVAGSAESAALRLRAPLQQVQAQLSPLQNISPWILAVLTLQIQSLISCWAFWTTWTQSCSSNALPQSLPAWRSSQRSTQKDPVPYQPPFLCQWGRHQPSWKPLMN
Sequence of Nuclear receptor subfamily 1 group I member 3 (Homo sapiens) (Q14994 whole entry, looked up, the tested form may be a part): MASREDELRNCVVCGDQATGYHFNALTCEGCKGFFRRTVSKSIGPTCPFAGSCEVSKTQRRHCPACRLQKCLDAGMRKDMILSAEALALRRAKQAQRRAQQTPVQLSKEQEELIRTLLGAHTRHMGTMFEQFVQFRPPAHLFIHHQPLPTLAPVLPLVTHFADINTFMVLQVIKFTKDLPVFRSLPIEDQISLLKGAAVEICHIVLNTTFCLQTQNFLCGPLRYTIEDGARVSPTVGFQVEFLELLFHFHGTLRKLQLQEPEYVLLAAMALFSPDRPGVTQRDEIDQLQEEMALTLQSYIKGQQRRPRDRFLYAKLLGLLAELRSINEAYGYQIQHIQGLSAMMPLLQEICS
Sequence of Steroid hormone receptor ERR1 (Homo sapiens) (P11474 whole entry, looked up, the tested form may be a part): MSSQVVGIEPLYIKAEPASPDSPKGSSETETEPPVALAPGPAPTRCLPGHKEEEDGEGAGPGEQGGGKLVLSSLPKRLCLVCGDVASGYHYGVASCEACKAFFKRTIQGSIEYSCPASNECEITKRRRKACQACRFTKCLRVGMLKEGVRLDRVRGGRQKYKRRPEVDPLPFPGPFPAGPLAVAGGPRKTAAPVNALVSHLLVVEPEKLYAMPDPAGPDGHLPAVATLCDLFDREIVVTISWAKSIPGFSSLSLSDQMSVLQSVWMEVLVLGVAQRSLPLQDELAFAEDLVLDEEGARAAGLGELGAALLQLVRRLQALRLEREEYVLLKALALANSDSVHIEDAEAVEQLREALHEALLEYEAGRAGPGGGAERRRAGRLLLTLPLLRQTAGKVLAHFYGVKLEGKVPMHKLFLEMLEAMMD
Sequence of Estrogen-related receptor gamma (Homo sapiens) (P62508 whole entry, looked up, the tested form may be a part): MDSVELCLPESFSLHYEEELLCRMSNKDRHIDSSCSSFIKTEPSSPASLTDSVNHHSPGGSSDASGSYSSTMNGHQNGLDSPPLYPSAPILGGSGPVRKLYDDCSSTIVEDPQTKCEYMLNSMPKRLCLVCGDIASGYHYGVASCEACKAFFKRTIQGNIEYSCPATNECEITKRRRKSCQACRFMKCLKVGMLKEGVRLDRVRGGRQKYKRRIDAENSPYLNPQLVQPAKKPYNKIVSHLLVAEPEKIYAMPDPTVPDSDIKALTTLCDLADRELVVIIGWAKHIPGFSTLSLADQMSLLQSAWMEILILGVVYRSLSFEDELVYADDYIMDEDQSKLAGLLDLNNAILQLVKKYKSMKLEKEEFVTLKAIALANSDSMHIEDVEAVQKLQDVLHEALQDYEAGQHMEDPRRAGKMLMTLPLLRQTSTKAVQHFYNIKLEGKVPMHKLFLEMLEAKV

CC(=O)OCc1ccco1
not listed: [18] | [19] | [20]
inactive: all other assays above

CCCC(C)CCC(C)=O (stereo not given)
not listed: [4] | [13] | [14] | [15] | [17] | [19] | [20]
inactive: all other assays above

CCOc1nc(F)cc2nc(S(=O)(=O)Nc3c(Cl)cccc3C(=O)OC)nn12
active: [2] 7.46 µM | [12] 16.6 µM
not listed: [4] | [13] | [14] | [15] | [17] | [20]
inactive: all other assays above

ON(Cc1ccccc1)Cc1ccccc1
active: [2] 41.6 µM
not listed: [4] | [15] | [16] | [17]
inactive: all other assays above
